# Molecular target: Neuropilin-1 (Homo sapiens) (UniProt O14786)
# Test: blockers of CendR peptide binding to NRP-1 – biochemical, FP and AlphaScreen panel, dose response (AID 651650)
# Details: NRP-1 b1b2 / RPARPAR peptide binding, FP or AlphaScreen; run 1, at 100 µM (top of the series)
# Neuropilin-1 (Homo sapiens), sequence (O14786 whole entry, looked up): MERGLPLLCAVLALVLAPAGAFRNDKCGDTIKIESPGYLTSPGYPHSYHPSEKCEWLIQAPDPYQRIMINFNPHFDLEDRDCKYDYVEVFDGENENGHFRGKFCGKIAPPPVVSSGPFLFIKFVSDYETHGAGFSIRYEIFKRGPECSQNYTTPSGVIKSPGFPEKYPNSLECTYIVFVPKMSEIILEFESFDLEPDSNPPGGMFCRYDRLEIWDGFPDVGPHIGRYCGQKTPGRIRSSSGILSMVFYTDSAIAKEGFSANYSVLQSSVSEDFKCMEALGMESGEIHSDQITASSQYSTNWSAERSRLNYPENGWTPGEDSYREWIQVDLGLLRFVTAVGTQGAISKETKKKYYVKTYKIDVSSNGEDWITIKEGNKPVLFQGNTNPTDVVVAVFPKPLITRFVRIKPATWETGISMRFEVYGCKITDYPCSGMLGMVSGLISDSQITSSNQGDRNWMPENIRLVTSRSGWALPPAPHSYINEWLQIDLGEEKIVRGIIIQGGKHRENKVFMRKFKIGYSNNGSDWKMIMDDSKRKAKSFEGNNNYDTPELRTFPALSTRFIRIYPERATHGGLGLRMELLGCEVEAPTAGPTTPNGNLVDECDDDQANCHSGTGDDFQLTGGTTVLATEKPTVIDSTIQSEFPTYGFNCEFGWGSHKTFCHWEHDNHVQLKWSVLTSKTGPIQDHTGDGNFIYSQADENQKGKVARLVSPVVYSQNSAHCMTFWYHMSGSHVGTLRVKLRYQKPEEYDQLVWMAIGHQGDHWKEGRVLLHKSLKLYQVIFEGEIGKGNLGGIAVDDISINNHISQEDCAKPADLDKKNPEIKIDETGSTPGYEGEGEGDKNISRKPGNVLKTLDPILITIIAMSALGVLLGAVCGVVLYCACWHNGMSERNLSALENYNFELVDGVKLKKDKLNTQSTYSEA
row,Structure (SMILES),inhibition [%]
1,CCOC(=O)c1ccc2[nH]c(C)c(C)c2c1,-0.673
2,COc1ccc(CN2C(=O)c3ccccc3C2=O)cc1C(=O)Nc1ccccc1N1CCOCC1,30
3,O=C(NCc1ccccc1)C(c1cccnc1)N(C(=O)c1ccccn1)c1ccccc1F (centres undefined),43.9
4,O=C(Nc1cccc(S(=O)(=O)N2CCCCC2)c1)c1ccc([N+](=O)[O-])o1,52.5
5,Cc1ccc(N(C(=O)c2ccc(CN3CCOCC3)o2)C(C(=O)NCCC(C)C)c2cccs2)c(C)c1 (centres undefined),16
6,COC(=O)c1cccc(NC(=S)NCCC2=CCCCC2)c1,4.3
7,CC(=O)Oc1cc2c(c3ccccc13)CCC2=O,23.4
8,CC1CCN(C(=O)CSc2nncn2C)CC1,0.359
9,C=C1CCN([C@@H](CC(C)C)C(=O)NCCC(C)C)S(=O)(=O)c2ccccc21,35.9
10,CCOc1c2ccc(C(=O)NCCc3cccs3)cc2nn1CC,-5.4
11,Cc1cc(C)n(-c2nnc3n2N=C(c2c[nH]c4ccccc24)CS3)n1,2.19
12,COc1ccc(NC(=O)C(C)Sc2ccccc2)cc1 (centres undefined),13.5
13,COC(=O)Cc1ccc(NC(=S)NCCCO)cc1,49.7
14,OCCCc1n[nH]c(=S)n1-c1ccccc1,31.2
15,Cc1ccccc1OCC1Cc2c(nc(N)c(C#N)c2N)O1 (centres undefined),-18.4
16,CCC1CCCCN1CCCNC(=O)C1CCCN(S(=O)(=O)N2CC(C)CC(C)C2)C1 (centres undefined),60.7
17,Cc1nc2c(OCCC3CCCCC3)cccn2c1N(C)C(=O)CCC1CCCC1,23.2
18,Cn1c(=O)c2[nH]c(NCCCN3CCOCC3)nc2n(C)c1=O,44.2
19,CCOc1ccc(S(=O)(=O)N2CCN(C(=O)c3sccc3C)CC2)cc1,101

# Reference: PubChem BioAssay AID651650 (Sanford-Burnham Center for Chemical Genomics, 2012)
